Measurements taken from PubChem BioAssay (EPA / NIEHS).
Inconclusive results are not listed. The source made the active and inactive calls. How the source made its calls, unless noted: active means hit-call score of the fitted dose curve at least 0.9, where 1 is the maximum; inconclusive means response in the unintended direction; inactive means score below 0.9.

Columns and labels:
[1] = ATG_TCF_b_cat_CIS: Attagene CIS-FACTORIAL HepG2 Assay for human T-Cell-Factor with beta-catenin (TCF/b-cat) (AID 2282965; active means hit-call score of the fitted dose curve at least 0.9, where 1 is the maximum; inactive means score below 0.9); details: HepG2 TCF/beta-catenin cis-reporter transcription, actives raise or lower the signal
How it was run: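 Endogenous TCF/LEF activity read as reporter transcript level via RT-PCR and capillary electrophoresis fluorescence in transfected HepG2, 24 h exposure; gain or loss of signal fitted against DMSO controls.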

[2] = ATG_TAL_CIS: Attagene CIS-FACTORIAL HepG2 Assay for human TAL Basal Promoter (AID 2282966; active means hit-call score of the fitted dose curve at least 0.9, where 1 is the maximum; inactive means score below 0.9;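 further: background control endpoint measuring basal TAL promoter reporter mRNA not a specific factor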); details: HepG2 Attagene cis-factorial TAL promoter reporter; actives raise or lower the signal
How it was run: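 Transiently transfected HepG2 (cis-regulated reporter units), 24 h treatment, mRNA read by fluorescent CE after RT-PCR; bidirectional fit, DMSO baseline.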

[3] = target: Estrogen receptor (Homo sapiens) (UniProt P03372); assay: ATG_ERa_TRANS: Attagene TRANS-FACTORIAL HepG2 Assay for human Estrogen Receptor alpha (ERa) (AID 2282970); details: HepG2 Attagene TRANS ERa GAL4 reporter, mRNA
How it was run: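 One of 30 multiplexed endpoints from a HepG2 TRANS system, this one reports ERa-Gal4-driven reporter mRNA. Transcripts were quantified 24 hours post-dosing by fluorescent RT-PCR and capillary electrophoresis, with activity scored as induction over DMSO.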

[4] = target: X-box-binding protein 1 (Homo sapiens) (UniProt P17861); assay: ATG_Xbp1_CIS: Attagene CIS-FACTORIAL HepG2 Assay for human X-box Binding Protein 1 (XBP1) (AID 2282972; active means hit-call score of the fitted dose curve at least 0.9, where 1 is the maximum; inactive means score below 0.9); details: HepG2 XBP1 cis-element reporter, Attagene multiplex; actives raise or lower the signal
How it was run: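 Reporter transcripts were quantified by RT-PCR with fluorescent primer extension and capillary electrophoresis after 24 h chemical exposure. Cells: transiently transfected HepG2 carrying cis-regulated reporter constructs; data fitted bidirectionally relative to DMSO.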

[5] = ATG_M_19_TRANS: Attagene TRANS-FACTORIAL HepG2 Assay for M19 Transcription Factor (Internal Marker) (AID 2282974); details: HepG2 Attagene TRANS-FACTORIAL M19 internal marker reporter
How it was run: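 Gain-of-signal in reporter mRNA, relative to DMSO, was scored from capillary electrophoresis fluorescence. HepG2 cells carried transiently transfected multiple reporter transcription units and were incubated with test chemicals for 24 h.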

[6] = target: Glucocorticoid receptor (Homo sapiens) (UniProt P04150); assay: ATG_GR_TRANS: Attagene TRANS-FACTORIAL HepG2 Assay for human Glucocorticoid Receptor (GR) (AID 2282978); details: HepG2 Attagene TRANS GR reporter, mRNA transcription;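 further: activators score as hits since higher reporter transcript over DMSO is fitted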
How it was run: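 HepG2 transient transfection, multiple reporter units, GAL4-UAS under NR-GAL4 chimera control. 24 h treatment. Reporter mRNA by RT-PCR/CE fluorescence, DMSO as negative control.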

[7] = target: Bile acid receptor (Homo sapiens) (UniProt Q96RI1); assay: ATG_FXR_TRANS: Attagene TRANS-FACTORIAL HepG2 Assay for Farnesoid X Receptor (FXR) (AID 2282979); details: HepG2 Attagene TRANS FXR-GAL4 reporter transcription;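 further: hits raise reporter mRNA above DMSO so AC50 marks FXR activation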
How it was run: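 HepG2 cells transiently transfected with reporter constructs in which a chimeric FXR-GAL4 protein drives a GAL4-UAS reporter; 24 h compound exposure. Reporter mRNA measured by RT-PCR, FAM labelling, HpaI digestion and capillary electrophoresis; gain-of-signal versus DMSO.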

[8] = target: Oxysterols receptor LXR-alpha (Homo sapiens) (UniProt Q13133); assay: ATG_LXRa_TRANS: Attagene TRANS-FACTORIAL HepG2 Assay for human Liver X Receptor alpha (LXRa) (AID 2282980); details: HepG2 Attagene TRANS reporter, LXRa transactivation
How it was run: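 HepG2 cells were transiently transfected with multiplexed reporter units driven by chimeric LXRa–GAL4 fusion proteins, then dosed for 24 h. Reporter mRNA was quantified by RT-PCR, fluorescent labelling and capillary electrophoresis; gain of signal fitted against DMSO baseline.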

[9] = ATG_M_06_TRANS: Attagene TRANS-FACTORIAL HepG2 Assay for M06 Transcription Factor (Internal Marker) (AID 2282983); details: HepG2 Attagene TRANS M06 internal marker reporter
How it was run: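 In this multiplexed HepG2 system, compounds are incubated 24 h with cells carrying GAL4-UAS reporter units. Reporter RNA is amplified and resolved by capillary electrophoresis, and induction is scored against DMSO.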

[10] = ATG_M_32_TRANS: Attagene TRANS-FACTORIAL HepG2 Assay for M32 Transcription Factor (Internal Marker) (AID 2282984); details: HepG2 Attagene TRANS M32 internal marker reporter;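 further: transcript level of a background control reporter unit measured by RT-PCR and capillary electrophoresis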
How it was run: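 Cell-based TRANS-format assay in HepG2: exogenous chimeric GAL4 reporter units transiently expressed, compounds applied 24 h. Reporter mRNA detected by RT-PCR plus capillary electrophoresis; this readout is an internal background marker.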

[11] = target: Nuclear receptor subfamily 4 group A member 2 (Homo sapiens) (UniProt P43354); assay: ATG_NURR1_TRANS: Attagene TRANS-FACTORIAL HepG2 Assay for human Nuclear Receptor Related Protein 1 (NURR1) (AID 2282985); details: HepG2 Attagene TRANS reporter, mRNA readout
How it was run: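 Measures transcriptional activation by an exogenous NR-Gal4 chimera in transfected HepG2 liver cells. After 24 h, reporter RNA is reverse-transcribed, amplified and resolved by capillary electrophoresis; DMSO defines baseline.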

[12] = target: Transcriptional activator Myb (Homo sapiens) (UniProt P10242); assay: ATG_Myb_CIS: Attagene CIS-FACTORIAL HepG2 Assay for human Myeloblastosis (Myb) Proto-Oncogene Transcription Factor (AID 2282986; active means hit-call score of the fitted dose curve at least 0.9, where 1 is the maximum; inactive means score below 0.9); details: HepG2 Attagene CIS-FACTORIAL Myb reporter transcription; actives raise or lower the signal
How it was run: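 Multiplexed cis-reporter system in HepG2: transient transfection, 24 h treatment, mRNA readout by RT-PCR and capillary electrophoresis. Both increases and decreases are scored versus DMSO negative control.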

[13] = ATG_VDRE_CIS: Attagene CIS-FACTORIAL HepG2 Assay for human Vitamin D Receptor Element (VDRE) (AID 2282968; active means hit-call score of the fitted dose curve at least 0.9, where 1 is the maximum; inactive means score below 0.9); details: HepG2 VDRE cis-reporter transcription, actives raise or lower the signal
How it was run: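 Measures endogenous factor activity through cis-element-driven reporter transcripts in transiently transfected HepG2. Cells are treated 24 h; reporter mRNA is quantified by RT-PCR and capillary electrophoresis; fitting is bidirectional.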

[14] = target: Hepatocyte nuclear factor 4-alpha (Homo sapiens) (UniProt P41235); assay: ATG_HNF4a_TRANS: Attagene TRANS-FACTORIAL HepG2 Assay for human Hepatocyte Nuclear Factor 4 alpha (HNF4a) (AID 2282982); details: HepG2 HNF4a transactivation reporter, mRNA readout
How it was run: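 Multiplexed reporter assay: transfected HepG2, 24 h exposure, total RNA → oligo(dT) RT → PCR → 6-FAM extension → HpaI digest → CE fluorescence. DMSO = negative control.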

[15] = target: Steroid hormone receptor ERR1 (Homo sapiens) (UniProt P11474); assay: ATG_ERRa_TRANS: Attagene TRANS-FACTORIAL HepG2 Assay for human Estrogen-Related Receptor alpha (ERRa) (AID 2282971); details: HepG2 Attagene TRANS reporter, ERRa transactivation
How it was run: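 HepG2 cells transiently transfected with multiplexed GAL4-UAS reporter units reading chimeric ERRa-Gal4 activity; 24 h compound exposure. Reporter mRNA measured by RT-PCR, 6-FAM labelling, HpaI digest and capillary electrophoresis; gain of signal fitted versus DMSO baseline.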

[16] = ATG_GAL4_TRANS: Attagene TRANS-FACTORIAL HepG2 Assay for GAL4 (Internal Marker) (AID 2282976); details: HepG2 Attagene TRANS GAL4 internal marker reporter
How it was run: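 HepG2 cells transiently transfected with multiplexed GAL4-UAS reporter constructs were dosed for 24 h. Reporter mRNA was measured by RT-PCR, 6-FAM primer extension, HpaI digestion and capillary electrophoresis, and gain of signal was fitted relative to DMSO.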

[17] = target: Oxysterols receptor LXR-beta (Homo sapiens) (UniProt P55055); assay: ATG_LXRb_TRANS: Attagene TRANS-FACTORIAL HepG2 Assay for human Liver X Receptor beta (LXRb) (AID 2282981); details: HepG2 Attagene TRANS GAL4-LXRb reporter, mRNA
How it was run: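 After 24 h of chemical treatment, transfected HepG2 cells yield total RNA; reporter cDNA is PCR-amplified, FAM-labelled, HpaI-cut and run on capillary electrophoresis. Signal reflects chimeric LXRb-Gal4 activity on GAL4-UAS reporters.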

[18] = target: Estrogen-related receptor gamma (Homo sapiens) (UniProt P62508); assay: ATG_ERRg_TRANS: Attagene TRANS-FACTORIAL HepG2 Assay for human Estrogen-Related Receptor gamma (ERRg) (AID 2282977); details: HepG2 Attagene TRANS reporter, ERRg transactivation;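 further: hits increase reporter signal over DMSO so potencies reflect activators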
How it was run: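 Exogenous NR-Gal4 chimera activity was assessed in HepG2 cells bearing transfected GAL4-UAS reporters. After 24 h dosing, total RNA underwent RT-PCR, fluorescent primer extension and HpaI digestion before capillary electrophoresis, with gain of signal scored against DMSO.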

[19] = target: Nuclear receptor subfamily 1 group I member 3 (Homo sapiens) (UniProt Q14994); assay: ATG_CAR_TRANS: Attagene TRANS-FACTORIAL HepG2 Assay for human Constitutive Androstane Receptor (CAR) (AID 2282969); details: HepG2 Attagene TRANS-FACTORIAL CAR reporter;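 further: activators raise reporter mRNA above DMSO so AC50 marks induction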
How it was run: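 Signal is reporter mRNA induction relative to DMSO, measured 24 h after dosing by RT-PCR with fluorescent primer extension and capillary electrophoresis. Human HepG2 liver cells carried transiently transfected chimeric NR-Gal4/GAL4-UAS reporter constructs.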

Measured: AC50

Sequence of Nuclear receptor subfamily 1 group I member 3 (Homo sapiens) (Q14994 whole entry, looked up, the tested form may be a part): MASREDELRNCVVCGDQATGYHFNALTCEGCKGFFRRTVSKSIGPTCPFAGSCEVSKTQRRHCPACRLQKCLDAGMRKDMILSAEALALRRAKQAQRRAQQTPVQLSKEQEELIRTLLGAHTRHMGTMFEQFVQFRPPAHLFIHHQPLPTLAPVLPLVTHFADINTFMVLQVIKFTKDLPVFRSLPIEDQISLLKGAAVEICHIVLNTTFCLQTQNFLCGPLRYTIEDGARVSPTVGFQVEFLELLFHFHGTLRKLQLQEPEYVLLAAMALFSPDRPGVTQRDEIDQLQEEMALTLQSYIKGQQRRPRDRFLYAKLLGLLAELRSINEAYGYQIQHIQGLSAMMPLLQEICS
Sequence of Transcriptional activator Myb (Homo sapiens) (P10242 whole entry, looked up): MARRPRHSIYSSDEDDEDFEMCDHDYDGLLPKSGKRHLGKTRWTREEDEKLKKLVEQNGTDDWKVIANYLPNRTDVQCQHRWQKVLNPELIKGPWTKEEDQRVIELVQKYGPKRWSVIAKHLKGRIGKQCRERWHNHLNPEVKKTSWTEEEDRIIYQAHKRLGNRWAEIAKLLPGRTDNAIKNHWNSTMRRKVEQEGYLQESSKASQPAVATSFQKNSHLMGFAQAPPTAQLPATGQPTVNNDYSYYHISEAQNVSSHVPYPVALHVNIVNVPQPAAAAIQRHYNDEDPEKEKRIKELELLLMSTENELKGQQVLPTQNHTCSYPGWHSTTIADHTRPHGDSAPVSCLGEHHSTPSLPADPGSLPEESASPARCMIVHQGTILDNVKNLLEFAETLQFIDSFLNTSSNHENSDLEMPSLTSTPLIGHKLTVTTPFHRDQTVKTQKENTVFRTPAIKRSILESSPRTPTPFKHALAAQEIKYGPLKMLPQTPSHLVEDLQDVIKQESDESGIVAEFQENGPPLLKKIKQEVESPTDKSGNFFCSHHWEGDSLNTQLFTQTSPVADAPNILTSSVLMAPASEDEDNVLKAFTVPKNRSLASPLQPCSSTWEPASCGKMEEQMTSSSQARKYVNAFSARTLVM
Sequence of Oxysterols receptor LXR-beta (Homo sapiens) (P55055 whole entry, looked up, the tested form may be a part): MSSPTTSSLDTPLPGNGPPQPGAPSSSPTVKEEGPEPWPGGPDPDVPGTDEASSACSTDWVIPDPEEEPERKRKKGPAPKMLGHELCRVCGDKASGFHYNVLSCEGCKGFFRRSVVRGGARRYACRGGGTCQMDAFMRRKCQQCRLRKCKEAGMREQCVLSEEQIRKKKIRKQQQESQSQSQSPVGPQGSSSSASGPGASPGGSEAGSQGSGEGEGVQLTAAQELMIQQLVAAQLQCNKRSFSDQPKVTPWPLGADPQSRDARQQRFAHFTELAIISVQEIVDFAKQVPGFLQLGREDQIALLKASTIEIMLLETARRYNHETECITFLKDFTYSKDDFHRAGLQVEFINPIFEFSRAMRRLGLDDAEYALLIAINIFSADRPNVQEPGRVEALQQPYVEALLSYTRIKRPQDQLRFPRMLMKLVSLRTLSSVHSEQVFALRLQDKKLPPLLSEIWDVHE
Sequence of Bile acid receptor (Homo sapiens) (Q96RI1 whole entry, looked up, the tested form may be a part): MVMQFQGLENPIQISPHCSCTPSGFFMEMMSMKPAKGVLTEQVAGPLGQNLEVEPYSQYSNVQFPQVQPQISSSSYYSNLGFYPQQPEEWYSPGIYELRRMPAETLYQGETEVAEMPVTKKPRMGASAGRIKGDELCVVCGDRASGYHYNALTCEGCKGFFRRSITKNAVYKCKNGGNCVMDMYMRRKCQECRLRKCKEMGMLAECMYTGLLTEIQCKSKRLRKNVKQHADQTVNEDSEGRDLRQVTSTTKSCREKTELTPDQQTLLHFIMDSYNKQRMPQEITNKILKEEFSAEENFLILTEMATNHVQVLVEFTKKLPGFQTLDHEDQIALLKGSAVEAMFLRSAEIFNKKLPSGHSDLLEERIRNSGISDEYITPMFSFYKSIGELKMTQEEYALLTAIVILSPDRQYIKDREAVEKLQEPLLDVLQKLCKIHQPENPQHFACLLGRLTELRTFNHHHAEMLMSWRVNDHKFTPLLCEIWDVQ
Sequence of Oxysterols receptor LXR-alpha (Homo sapiens) (Q13133 whole entry, looked up, the tested form may be a part): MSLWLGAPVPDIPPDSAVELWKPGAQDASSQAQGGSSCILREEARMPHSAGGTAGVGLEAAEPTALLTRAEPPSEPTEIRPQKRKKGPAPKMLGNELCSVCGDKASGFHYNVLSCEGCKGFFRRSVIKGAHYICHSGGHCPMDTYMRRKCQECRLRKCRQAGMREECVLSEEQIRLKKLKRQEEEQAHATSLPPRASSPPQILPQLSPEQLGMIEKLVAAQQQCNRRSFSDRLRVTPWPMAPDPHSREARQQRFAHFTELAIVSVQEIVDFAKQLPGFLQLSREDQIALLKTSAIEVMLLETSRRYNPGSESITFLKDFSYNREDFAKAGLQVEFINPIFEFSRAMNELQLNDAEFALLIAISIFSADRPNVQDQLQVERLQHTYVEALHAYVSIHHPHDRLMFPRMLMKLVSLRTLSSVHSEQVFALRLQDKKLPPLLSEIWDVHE
Sequence of Estrogen receptor (Homo sapiens) (P03372 whole entry, looked up, the tested form may be a part): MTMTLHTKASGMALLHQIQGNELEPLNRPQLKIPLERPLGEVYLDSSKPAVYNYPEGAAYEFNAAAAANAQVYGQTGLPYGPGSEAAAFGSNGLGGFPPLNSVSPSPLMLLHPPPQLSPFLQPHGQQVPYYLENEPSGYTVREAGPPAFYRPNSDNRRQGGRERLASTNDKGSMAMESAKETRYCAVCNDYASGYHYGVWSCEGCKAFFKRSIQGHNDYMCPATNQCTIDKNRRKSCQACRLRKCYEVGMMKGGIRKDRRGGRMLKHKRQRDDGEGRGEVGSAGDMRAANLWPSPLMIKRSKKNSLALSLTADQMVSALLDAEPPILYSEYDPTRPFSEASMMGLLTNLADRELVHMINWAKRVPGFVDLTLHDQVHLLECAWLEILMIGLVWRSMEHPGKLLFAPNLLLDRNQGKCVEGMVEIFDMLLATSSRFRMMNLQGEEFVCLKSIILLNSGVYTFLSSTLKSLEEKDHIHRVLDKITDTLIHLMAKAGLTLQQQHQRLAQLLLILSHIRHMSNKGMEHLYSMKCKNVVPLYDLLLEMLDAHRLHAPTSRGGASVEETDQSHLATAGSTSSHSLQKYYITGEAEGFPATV
Sequence of Glucocorticoid receptor (Homo sapiens) (P04150 whole entry, looked up, the tested form may be a part): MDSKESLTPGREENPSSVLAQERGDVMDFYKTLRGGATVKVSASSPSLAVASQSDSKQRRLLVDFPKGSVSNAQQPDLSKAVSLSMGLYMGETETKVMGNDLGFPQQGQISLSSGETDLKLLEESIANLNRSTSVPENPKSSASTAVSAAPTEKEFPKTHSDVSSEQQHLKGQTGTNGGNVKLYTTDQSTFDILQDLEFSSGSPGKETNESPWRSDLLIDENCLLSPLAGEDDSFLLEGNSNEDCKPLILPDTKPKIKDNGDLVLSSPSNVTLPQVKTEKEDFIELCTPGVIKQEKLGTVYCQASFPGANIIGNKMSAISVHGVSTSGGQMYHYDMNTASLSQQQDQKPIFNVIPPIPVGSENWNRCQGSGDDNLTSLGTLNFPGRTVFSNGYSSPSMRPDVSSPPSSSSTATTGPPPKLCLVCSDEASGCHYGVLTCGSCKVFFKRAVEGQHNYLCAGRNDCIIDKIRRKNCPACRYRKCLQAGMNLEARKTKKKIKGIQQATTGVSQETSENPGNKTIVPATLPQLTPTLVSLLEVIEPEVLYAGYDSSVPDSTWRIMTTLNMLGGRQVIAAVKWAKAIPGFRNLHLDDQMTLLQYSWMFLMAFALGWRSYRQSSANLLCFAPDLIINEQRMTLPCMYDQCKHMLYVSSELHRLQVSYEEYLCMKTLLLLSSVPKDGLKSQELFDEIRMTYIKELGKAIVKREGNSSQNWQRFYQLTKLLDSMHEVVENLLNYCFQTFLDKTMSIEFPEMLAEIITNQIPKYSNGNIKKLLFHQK
Sequence of X-box-binding protein 1 (Homo sapiens) (P17861 whole entry, looked up): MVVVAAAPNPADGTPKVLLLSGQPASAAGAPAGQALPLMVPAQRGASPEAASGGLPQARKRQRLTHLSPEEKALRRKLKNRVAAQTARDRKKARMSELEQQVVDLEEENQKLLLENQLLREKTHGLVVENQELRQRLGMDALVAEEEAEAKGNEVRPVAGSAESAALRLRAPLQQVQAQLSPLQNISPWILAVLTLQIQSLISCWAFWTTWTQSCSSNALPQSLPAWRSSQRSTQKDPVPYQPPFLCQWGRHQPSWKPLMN
Sequence of Hepatocyte nuclear factor 4-alpha (Homo sapiens) (P41235 whole entry, looked up): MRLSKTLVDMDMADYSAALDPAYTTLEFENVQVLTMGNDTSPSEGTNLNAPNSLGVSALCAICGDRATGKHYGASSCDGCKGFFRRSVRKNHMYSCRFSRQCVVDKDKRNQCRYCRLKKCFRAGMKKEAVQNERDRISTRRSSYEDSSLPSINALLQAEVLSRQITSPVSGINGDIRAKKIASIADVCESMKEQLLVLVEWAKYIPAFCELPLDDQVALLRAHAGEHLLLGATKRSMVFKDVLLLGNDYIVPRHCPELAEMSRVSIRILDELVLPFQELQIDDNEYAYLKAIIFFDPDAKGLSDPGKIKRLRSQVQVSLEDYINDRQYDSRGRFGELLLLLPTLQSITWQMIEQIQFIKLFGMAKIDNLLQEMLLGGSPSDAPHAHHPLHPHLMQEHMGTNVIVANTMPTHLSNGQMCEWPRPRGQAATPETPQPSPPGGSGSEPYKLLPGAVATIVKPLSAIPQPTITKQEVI
Sequence of Steroid hormone receptor ERR1 (Homo sapiens) (P11474 whole entry, looked up, the tested form may be a part): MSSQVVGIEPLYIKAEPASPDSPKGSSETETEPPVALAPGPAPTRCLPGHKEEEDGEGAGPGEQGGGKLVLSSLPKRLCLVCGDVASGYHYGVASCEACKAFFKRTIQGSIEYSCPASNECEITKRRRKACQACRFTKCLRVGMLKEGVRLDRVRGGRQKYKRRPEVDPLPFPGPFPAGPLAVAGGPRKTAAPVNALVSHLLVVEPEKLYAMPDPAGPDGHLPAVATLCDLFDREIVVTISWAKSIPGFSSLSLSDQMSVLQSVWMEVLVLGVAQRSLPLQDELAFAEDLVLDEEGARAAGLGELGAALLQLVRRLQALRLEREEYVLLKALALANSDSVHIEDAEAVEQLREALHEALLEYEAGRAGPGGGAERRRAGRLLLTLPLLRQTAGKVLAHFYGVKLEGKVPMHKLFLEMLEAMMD

CN1CCN(Cc2cc(-c3ccc4[nH]c(=O)oc4c3)co2)[C@@H](c2ccc(F)cc2)C1
active: [1] 25.7 µM
not listed: [13] | [14] | [15] | [16] | [17] | [18] | [19]
inactive: all other assays above

Cc1ccc(N(C)C)cc1
inactive: [1] | [2] | [13] | [4] | [6] | [14] | [9] | [10] | [12]

CCOC(=O)C(C)(C)Oc1ccc(Cl)cc1
not listed: [6] | [9] | [13] | [14] | [17] | [18] | [19]
inactive: all other assays above

C=CCOC(=O)c1ccccc1C(=O)OCC=C
active: [8] 25.1 µM
inactive: [1] | [2] | [4] | [5] | [16] | [7] | [17] | [9] | [11] | [12]

COc1ccc(S(=O)(=O)N2C(=O)[C@@](c3ccccc3OC)(N3C[C@H](O)C[C@H]3C(=O)N(C)C)c3cc(Cl)ccc32)c(OC)c1
inactive: [5] | [11]
active: [1] 42.1 µM | [2] 177 µM | [4] 69.5 µM

Cc1nc(C)nc(N2C[C@@H](C)N(c3ccnc([C@@H](C)O)n3)[C@@H](C)C2)n1
not listed: [3] | [5] | [8] | [11] | [14] | [15] | [19]
inactive: all other assays above

CCCCCCCCCCCCCO
active: [1] 34.3 µM | [12] 34.3 µM
not listed: [3] | [7] | [8] | [11] | [13] | [16] | [18]
inactive: all other assays above

Nc1ccc(S(=O)(=O)c2ccc(N)cc2)cc1
not listed: [6] | [13] | [15] | [16] | [18] | [19]
inactive: all other assays above

Cc1ccc(C)c(C)c1
inactive: [1] | [2] | [19] | [3] | [4] | [5] | [6] | [11] | [12]

Cc1ccc(C(C)C)c(O)c1
active: [3] 46.1 µM
not listed: [5] | [7] | [8] | [10] | [13] | [15]
inactive: all other assays above

Cc1c(C(=O)O)c(O)cc2c1C(=O)c1c(O)c([C@@H]3O[C@H](CO)[C@@H](O)[C@H](O)[C@H]3O)c(O)c(O)c1C2=O
inactive: [1] | [2] | [3] | [4] | [5] | [6] | [7] | [14] | [10] | [11]
